HIV RNase H inh-1 – blocks HIV-1 RNase H cleavage of RNA/DNA duplex | P04585 | RT-RNase H RNA/DNA duplex cleavage, fluorescence | inhibition, % at 10 µM | hit rate 1.9% among 65,000 | AID 565; in the data active = inhibition above about 50%
HIV RNase H inh-2 – confirmation of HIV-1 reverse transcriptase RNase H inhibitors. shares compounds with HIV RNase H inh-1. Recombinant RT RNase H, fluorescent RNA/DNA duplex cleavage. inhibition, % at 10 µM. hit rate 39% among 1,000. AID 651; in the data active = inhibition above about 48%; inconclusive = no clear call, values can overlap the other calls
* hit, by the source's call; ? = inconclusive. The full list was thinned out, with hits kept by preference.

SMILES	HIV RNase H inh-1	others
Brc1ccc(-c2nnc3n2-c2ccccc2CC3)cc1	-17
CCOc1cc2[nH]c(=O)n(CC3CCC(C(=O)NCCC(C)C)CC3)c(=O)c2cc1OCC (stereo not given)	68*	HIV RNase H inh-2=?
CC(C)COC(=O)C1C2C=CC3(CN(C4CCCC4)C(=O)C13)O2 (stereo not given)	-2
CCCOc1ccc(C2c3c(oc4ccccc4c3=O)C(=O)N2CCCN2CCOCC2)cc1 (stereo not given)	0
COc1ccc(CCN=CC2=C(O)CCCC2=O)cc1OC	-2
Cc1cc(C)cc(OCC(=O)NCC2CCCO2)c1 (stereo not given)	-31
COc1cc(C(c2nnnn2C(C)(C)C)N2CCN(c3nc4ccccc4s3)CC2)ccc1O (stereo not given)	15
COC(=O)c1ccc(CSc2nc3c(cnn3-c3ccccc3)c(=O)[nH]2)o1	-34
COCCN(CC(=O)Nc1ccccc1)S(=O)(=O)c1ccc(S(=O)(=O)N2CCCC2)cc1	3
O=C(CSc1nc2c([nH]c3ccccc32)c(=O)n1-c1ccccc1)N1CCOCC1	4
O=c1c2cc(N3CCOCC3)ccc2[nH]c(=S)n1CCCN1CCCCCC1	5
CNC(=O)c1cc2cccc(OC)c2oc1=O	13
CCCn1c2c(c(O)c(C(=O)Nc3ccc(C)cn3)c1=O)CCCC2	1
O=C(/C=N/O)NCc1ccncc1	-4
COC(=O)C(NC(=O)c1ccco1)(Nc1ccc(Br)cn1)C(F)(F)F (stereo not given)	-2
CCOC(=O)c1ccccc1NC(=O)c1ccc(Cl)c(S(=O)(=O)N2CCOCC2)c1	-11
COc1ccc(N2CCN(S(=O)(=O)c3cccs3)CC2)cc1	-11
Cc1ccc(NCc2nnc(SCC(=O)Nc3cccc(O)c3)n2CC2CCCO2)c(C)c1 (stereo not given)	4
COc1ccc(-c2cc(C(=O)Nc3ccccc3SC)no2)cc1OC	91*	HIV RNase H inh-2=4
O=C(CN1CCOCC1)NCC12CC3CC(CC(C3)C1)C2	-18
CN(C)c1ccc(NC(=O)CCCc2ccccc2)cc1	12
N#Cc1ccsc1NC(=O)c1ccccn1	-9
N#Cc1c(N)sc(=S)c2c1CCN(Cc1ccccc1)C2	66*	HIV RNase H inh-2=35
Cc1cc(C)c2c(=O)n(CC(=O)NCCCN3CCOCC3)sc2n1	90*	HIV RNase H inh-2=77*
Fc1ccccc1CSc1nc2ncccc2[nH]1	88*	HIV RNase H inh-2=60*
SMILES	HIV RNase H inh-1	others
O=C(CCN1C(=O)c2ccccc2C1=O)Nc1ccc(-c2nc3ccccc3o2)cc1	88*	HIV RNase H inh-2=68*
CCC(c1nnnn1Cc1ccccc1)N(Cc1ccco1)Cc1cc2cc(OC)ccc2[nH]c1=O (stereo not given)	-10
Nc1nnc(Cc2ccc(Cl)c(Cl)c2)s1	21
COCc1n[nH]c(=S)n1-c1cccc2ccccc12	4
Cc1cc(C)cc(Nc2ncc3c(n2)CC(c2ccco2)CC3=O)c1 (stereo not given)	-11
Nc1nc2ccc(N3CCOCC3)cc2s1	11
COc1cc(OC)cc(C(=O)NCCN2CCOCC2)c1	-4
Cc1cc(C)c2c(=O)n(CC(=O)N3CCC(Cc4ccccc4)CC3)sc2n1	79*	HIV RNase H inh-2=10
C=CCn1c(SCc2ccc(Cl)cc2)nc2c1c(=O)[nH]c(=O)n2C	-13
COc1cccc(NC(=O)CSCc2n[nH]c(=O)[nH]2)c1	4
CCOC(=O)c1ccc(NC2OC(=O)c3ccccc32)cc1 (stereo not given)	-2
CC1(C)Oc2ccc(C(=O)N3CCCC3)cc2N(CC(=O)NCc2ccccc2)C1=O	2
COc1ccc(-c2oc(/N=C/N3CCOCC3)c(C#N)c2-c2ccc(OC)cc2)cc1	17
Cc1cc(=O)[nH]c(Nc2ccc(C(=O)OC(C)C)cc2)n1	-7
COc1ccc(-n2nnnc2SCC(=O)N2CCOCC2)cc1	-2
O=C(O)c1ccc2[nH]c3c(c2c1)CSCC3	66*	HIV RNase H inh-2=-1
O=C(COc1ccc(Cl)cc1Cl)NC(=O)N1CCOCC1	2
COc1ccc(CNC(=O)C2CC(=O)N(c3ccc(OCC(=O)N4C(C)CCCC4C)cc3)C2)cc1 (stereo not given)	-9
CCOC(=O)c1cc(-c2nnc(-c3ccc(Cl)cc3)o2)c(C)nc1C	10
CCc1nnc(NC(=O)c2ccc(S(=O)(=O)N(CC)Cc3ccccc3)cc2)o1	22
CCn1nnnc1SCC(=O)N(C1CCCCC1)C1CCCCC1	-8
Fc1ccc(CN2CCCCCCC2)cc1F	-9
COC(=O)c1ccccc1NS(=O)(=O)c1cn(C)c(=O)n(C)c1=O	-14
COCCOc1ccc(C(F)(F)F)cc1Nc1nc2ccccc2o1	56*	HIV RNase H inh-2=47
Cc1ccc(CSc2nc3c(c(=O)[nH]c(=O)n3C)n2CCC(C)C)cc1	6
SMILES	HIV RNase H inh-1	others
CCOC(=O)c1c(NC(=O)c2ccco2)sc(C(=O)N2CCCC2)c1C	0
CCOC(=O)c1c(C)oc2c1c1c(c3ccccc32)OCN(Cc2cccnc2)C1	17
CCC(C(=O)N1CCc2ccccc2C1)n1nc(C)n2c(cc3occc32)c1=O (stereo not given)	-4
Cc1cccc(-c2nnc3n2N=C(c2ccc(Br)cc2)CS3)c1	40
Cc1oc(/N=C/c2ccccc2O)c(C#N)c1C	0
C[C@@H]1CCC[C@H](C)N1NC(=O)c1ccc(Cl)c(S(N)(=O)=O)c1	-9
CN1CCN(C(=O)c2ccccc2-c2ccccc2C(=O)O)CC1	-10
COc1cc(NC(=O)c2ccccc2Cl)c(OC)cc1NC(=O)CN1CCOCC1	-2
CCOC(=O)C(NC(C)=O)(Nc1ccc(S(=O)(=O)Nc2cc(C)nc(C)n2)cc1)C(F)(F)F (stereo not given)	-12
COc1ccc(C(=O)Nc2ccccc2C(=O)NC(C(=O)NCc2ccco2)C(C)C)cc1 (stereo not given)	82*	HIV RNase H inh-2=7
COc1ccc(-c2nn3c(C4CCCCC4)nnc3s2)cc1OC	37
Cc1cc(C)cc(OCC(=O)NCc2nc(-c3ccccc3)no2)c1	-4
COc1cccc(/C(O)=C2/C(=O)C(=O)N(CCN3CCOCC3)C2c2cccs2)c1 (stereo not given)	2
O=C(CN1CCSCC1)N1CCc2[nH]c3ccc(Br)cc3c2C1	15
Cc1ccc(-n2c(N)c(C(=O)N3CCOCC3)sc2=S)cc1	95*	HIV RNase H inh-2=76*
CC(C(=O)N1c2ccc(F)cc2CCC1C)N1C(=O)c2ccccc2C1=O (stereo not given)	-6
COc1ccc(C2=NCC(CSc3nnc(-c4ccc5c(c4)OCO5)o3)S2)cc1 (stereo not given)	-23
CC(Cc1ccc(O)c(O)c1)C(C)Cc1ccc(O)c(O)c1 (stereo not given)	99*	HIV RNase H inh-2=59*
Cc1nc(C)c(C(=O)Nc2ccccc2-c2ccccc2)o1	1
O=C1C2C(C(=O)N1c1ccncc1)C1C=CC2C12CC2 (stereo not given)	74*	HIV RNase H inh-2=29
CCCCN(CC)S(=O)(=O)c1ccc(C(=O)Nc2nnc(-c3cccs3)o2)cc1	74*	HIV RNase H inh-2=?
CCOc1ccccc1C1C(C#N)=C(N)SC(N)=C1C#N	-5
CCOc1ccccc1N1C(=O)CC(Sc2ncccc2C(=O)O)C1=O (stereo not given)	18
COC(=O)CSc1ccccc1C(=O)OC	-15
Cc1ccc(SCc2[nH]nc3c2C(c2ccc(C)o2)C(C#N)=C(N)O3)cc1 (stereo not given)	-7
CCCC(=O)Nc1ccccc1NC(=O)C1CCCCC1	4
O=C(O)CSCC(=O)NCc1ccccc1	-10
Cc1ccc(S(=O)(=O)N(C)CCCC(=O)n2nc(C)cc2C)cc1	1
